Rab2 wt GTP: changes GTP binding to wildtype dog Rab2A, up or down | GST-Rab2 wt beads, Bodipy-GTP binding, flow cytometry | GTP binding activity, % at 10 µM | 190,000 tested, 0.19% active | AID 760;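 active = GTP binding activity at least 20 points away from 100%, either lowered or raised; inconclusive = signal likely due to the compound's own green fluorescence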;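 note: 0% = beads with excess unlabeled GTP and 100% = no-compound control corrected for plate trend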
HRas wt GTP: modulators of GTP binding to human HRas wildtype. P01112. GST-Ras wt beads, Bodipy-FL-GTP binding, flow cytometry; actives lie on both sides. GTP binding activity, % at 10 µM. AID 759. 190,000 tested, 0.14% active;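 active = GTP binding activity at least 20% away from the 100% baseline, either lowered as inhibitor or raised as activator; inconclusive = flagged as likely green fluorescent, judged across all proteins in the well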;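 note: 0% = unlabeled GTP competition control and 100% = no-compound control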
Target sequence (P01112 whole entry, looked up): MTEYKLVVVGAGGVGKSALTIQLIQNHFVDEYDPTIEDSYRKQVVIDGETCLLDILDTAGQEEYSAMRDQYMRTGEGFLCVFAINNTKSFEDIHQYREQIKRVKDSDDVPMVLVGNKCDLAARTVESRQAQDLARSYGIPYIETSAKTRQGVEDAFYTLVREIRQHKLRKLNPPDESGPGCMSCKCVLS
Cdc42 wt GTP: changes GTP binding to wildtype human Cdc42; GST-Cdc42 beads, Bodipy-GTP binding, flow cytometry; actives lie on both sides; 190,000 tested, 0.2% active; P60953; AID 761; percent activity (GTP binding), % at 10 µM;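 active = percent activity GTP binding at least 20 points away from the 100% baseline, either down as inhibitor or up as activator; inconclusive = compound flagged as likely green fluorescent from well-wide comparison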;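 note: median bead fluorescence of bound Bodipy-FL-GTP at 100 nM; 0% = excess unlabeled GTP control and 100% = no compound control; below 100% means less GTP binding so inhibitor and above means activator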
Target sequence (P60953 whole entry, looked up): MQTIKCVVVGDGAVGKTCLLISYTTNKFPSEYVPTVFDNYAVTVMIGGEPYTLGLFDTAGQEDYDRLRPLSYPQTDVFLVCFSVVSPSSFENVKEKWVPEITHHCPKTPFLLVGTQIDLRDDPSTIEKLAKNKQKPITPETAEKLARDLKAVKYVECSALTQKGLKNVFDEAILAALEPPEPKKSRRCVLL
Rac1 wt modul: modulators of human Rac1 wildtype GTP binding | GST-Rac1 beads, fluorescent GTP binding, flow cytometry; actives lie on both sides; 0 = cold GTP competed, 100 = untreated | P63000 | 190,000 tested, 0.27% active | GTP binding activity (% of control), % at 10 µM;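 active = GTP binding activity at least 20 points away from the 100% control level, either lower or higher; inconclusive = compound flagged as likely green fluorescent, judged across all proteins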
Rab7 wt GTP bind: dog Rab7 wildtype GTP binding, inhibitors and activators | GST-Rab7 beads, fluorescent GTP binding, flow cytometry; actives lie on both sides; untreated = 100%, excess cold GTP = 0% | GTP binding activity (percent of control), % at 10 µM | 190,000 tested, 0.055% active;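 active = fluorescent GTP binding to Rab7 beads changed by at least 20 points from the 100% baseline, either direction, mostly lower; inconclusive = compound itself probably fluorescent, or too few beads counted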;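 note: median green fluorescence of bound Bodipy-FL-GTP per Rab7 bead population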
Rac1 mut GTP: modulators of GTP binding to human Rac1 activated mutant; 190,000 tested, 0.11% active; percent activity (GTP binding), % at 10 µM; GST-Rac1 activated beads, fluorescent GTP binding, flow cytometry; actives lie on both sides; 100% means binding = to untreated wells;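 active = GTP binding at least 20 percentage points away from the 100% baseline, in either direction, so actives lie on both sides; inconclusive = Compound likely fluorescent itself, or too few beads counted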
* hit, by the source's call; u = inconclusive; [ ] = dose if it differs, or a comment. A selection: hits, their analogues and other compounds. The true share with any hit is near 0.37%.

SMILES	Rab2 wt GTP	HRas wt GTP	Cdc42 wt GTP	Rac1 wt modul	Rab7 wt GTP bind	Rac1 mut GTP
Cc1ccnc(NS(=O)(=O)c2ccc(NC(=O)C3C4C=CC(C4)C3C(=O)O)cc2)n1 (stereo unspecified)	99	99	93	97	103	94
NC1=NC(=O)/C(=C/c2cn(CCC(=O)O)nc2-c2ccc(F)cc2)S1	98	97	97	96	98	100
N#C/C(=C\c1ccco1)c1nc2ccccc2s1	99	100	98	100	96	99
COc1cccc(CNC(=O)CCC2CCCN(C(=O)c3cc(C4CC4)[nH]n3)C2)c1 (stereo unspecified)	99	98	98	101	101	97
O=C(O)c1cc([N+](=O)[O-])ccc1NCc1ccccc1	153*[activator]	150*[activator]	172*[activator]	204*[activator]	137*[activator]	146*[activator]
COc1cc(SC#N)ccc1N=Cc1c(C)[nH]n(-c2ccc(C)c(C)c2)c1=O	79*	80	88	78*	89	87
N#Cc1ccc2ccn(CC(=O)N3CCCc4ccccc43)c2c1	109	109	109	129*[activator]	110	106
CCOC(=O)c1ccc(Nc2nc(C(=O)OCC)nc3ccccc23)cc1	73*	73*	69*	82	81	82
CCCc1nnc(SCC(=O)N2CCCCC2C)n1CCOC (stereo unspecified)	94	91	99	94	92	94
O=C(NCCc1ccc(Cl)cc1)/C(=C/c1cccnc1)NC(=O)c1ccccc1	99	101	104	104	99	101
O=C(O)c1ccc(N2C(=O)/C(=C/c3ccc(-c4ccc([N+](=O)[O-])cc4)o3)C=C2c2ccccc2)cc1	80	86	75*	79*	92	79*
N=c1c(C(=O)NCc2ccco2)cc2c(=O)n3ccccc3nc2n1CCc1ccccc1	75*	77*	80	72*	91	87
CCOc1ccc(NC(=O)CNC(=O)c2cccs2)cc1	99	97	96	97	106	96
Cc1ccc(C)n1N1C(=O)/C(=C\c2ccc(Cl)cc2)SC1=S	92	95	92	92	96	91
CCc1ccccc1NC(=S)N(CCN(C)C)Cc1cccs1	98	98	97	99	96	94
Cc1ccc([N+](=O)[O-])cc1-c1ccc(/C=C(\C#N)c2[nH]nc(N)c2C#N)o1	82	80	88	79*	87	88
Cn1nc(C(=O)NCc2cccnc2)c2ccccc2c1=O	99	98	96	100	96	98
Cc1cccc(-c2nnc(NC(=O)c3ccc(N4C(=O)CCC4=O)cc3)s2)c1	103	105	107	113	101	101
O=C(Nc1nccs1)c1ccc(NC(=O)C2CC=CCC2C(=O)O)cc1 (stereo unspecified)	89	89	90	84	93	92
Cc1ccc(-c2nnc3c4ccccc4c(C)nn23)cc1NC(=O)CN1CCOCC1	94	96	96	97	95	97
COc1ccc(OCCN2C(=O)c3ccccc3C2=O)cc1	106	93	111	127*[activator]	96	107
O=c1c2ccccc2nc2c3ccccc3c(NCCO)nn12	62*	62*	58*	63*	101	78*
O=C(Oc1ccc(C(=S)N2CCOCC2)cc1Br)c1cc(Cl)ccc1Cl	96	98	97	99	98	95
Nc1nonc1-c1nc2ccccc2n1CC(=O)N/N=C/c1ccc(-c2ccccc2C(=O)O)o1	82	84	85	77*	86	86
COc1cc(/C=N/Nc2nncn2/N=C/c2ccc(O)c(OC)c2)ccc1O	79*	76*	77*	75*	91	86
SMILES	Rab2 wt GTP	HRas wt GTP	Cdc42 wt GTP	Rac1 wt modul	Rab7 wt GTP bind	Rac1 mut GTP
Cc1nc2nc(SCC(=O)O)nn2c(C)c1Cc1ccccc1Cl	78*	84	82	90	83	81
Cn1c(=O)c2c(ncn2CC(O)CNc2cccc(Cl)c2)n(C)c1=O (stereo unspecified)	107	106	107	124*[activator]	107	104
CCCc1nnc2c(N(C)S(=O)(=O)c3ccc(C)cc3)nc3ccccc3n12	97	101	101	104	101	101
COc1ccc(-c2nnc(SCC(=O)c3cccs3)o2)cc1	60*	42*	54*	58*	59*	62*
O=C(O)c1cc([N+](=O)[O-])ccc1NCc1ccccc1Cl	129*[activator]	125*[activator]	129*[activator]	146*[activator]	114	133*[activator]
COc1ccc(/C=C2\SC(=S)NC2=O)cc1OS(=O)(=O)c1ccc(NC(C)=O)cc1	108	111	108	135*[activator]	118	110
COc1cc2c(cc1OC)-c1cc(N3CCCCCC3)nc(=O)n1CC2	96	96	98	97	98	98
O=C(COc1ccccc1[N+](=O)[O-])Nc1cc(Cl)ccc1C(=O)O	83	85	80	87	92	79*
Clc1ccc(CN(Cc2ccc(Cl)cc2)c2nn[nH]n2)cc1	80	87	80	83	96	77*
O=C(c1ccc2c(=O)n(-c3ccccc3)c(=O)[nH]c2c1)N1CCN(c2ccc(F)cc2)CC1	105	105	106	110	107	101
NS(=O)(=O)c1ccc(CCN2C(=O)/C(=C\c3ccc(Cl)cc3)SC2=S)cc1	82	84	84	77*	85	85
COc1cc2c(cc1OC)CC(=O)NC=C2	97	97	95	96	99	95
Cc1ccccc1OCCn1cc(C(=S)N2CCN(C)CC2)c2ccccc21	104	104	102	107	105	100
COc1ccc2nc(C)cc(SCC(=O)N/N=C/c3ccc(O)c(O)c3)c2c1	68*	72*	69*	79*	91	82
COc1ccc(CC(=O)c2ccccc2C(=O)O)cc1	130*[activator]	126*[activator]	140*[activator]	143*[activator]	125*[activator]	131*[activator]
O=C(CCc1ccc(S(=O)(=O)NCCc2ccccc2)cc1)Nc1ccc2c(c1)OCO2	34*	39*	35*	33*	24*	35*
NC1=NC(=O)/C(=C/c2cn(CCC(=O)O)nc2-c2ccc(Cl)cc2)S1	81	81	85	77*	89	85
NC(=S)N=Nc1c(O)[nH]c2ccc(F)cc12	74*	76*	84	76*	85	89
O=C(Nc1ccccc1)C1=C(c2ccccc2)S(=O)(=O)CCS1(=O)=O	87	90	77*	87	98	81
CN1CCc2nc3ccc(Cl)cc3c(-c3ccccc3Cl)c2C1	91	93	79*	91	95	95
CC1Cc2ccccc2N1S(=O)(=O)c1cccc(C(=O)NCCCO)c1 (stereo unspecified)	112	108	113	123*[activator]	110	108

Compound activity: PubChem, NMMLSC
